Laboratory results: the supplement of paper PMC6555819

Legend:
Test in all cases: PBM binding z-score (relative to random genomic background probes); higher = stronger binding; sequences stand for … in GC…GCGATTGACAGCGTAGAATGAAGG
[1] = test system: PPARg:RXRa DBDmut IVT, anti-RXR (DBD mutation: RXRa K156A/R161A, NR concentration 270 nM, RXRa partner concentration 90 nM)
Summary of the method: (§1)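 Ligand-free nuclear receptor dimers were bound for 1 h to custom Agilent 4×180K protein-binding microarrays. Detection used antibodies against each partner (one per run). Binding z-scores rest on regression-normalized fluorescence, with random background probes as the reference.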

[2] = test system: PPARg:RXRa IVT, anti-PPARg (NR concentration 270 nM, RXRa partner concentration 90 nM)
Summary of the method: as §1

[3] = test system: PPARg homodimer (NR concentration 180 nM)
Summary of the method: as §1

[4] = test system: PXR:RXRa (NR concentration 270 nM, RXRa partner concentration 90 nM)
Summary of the method: as §1

[5] = test system: PXR homodimer (NR concentration 270 nM)
Summary of the method: as §1

[6] = test system: RARa:RXR (NR concentration 270 nM, RXRa partner concentration 90 nM)
Summary of the method: as §1

[7] = test system: RARa homodimer (NR concentration 270 nM)
Summary of the method: as §1

[8] = test system: RARb:RXRa (NR concentration 270 nM, RXRa partner concentration 90 nM)
Summary of the method: as §1

[9] = test system: RARb homodimer (NR concentration 270 nM)
Summary of the method: as §1

[10] = test system: RARg:RXRa (NR concentration 270 nM, RXRa partner concentration 90 nM)
Summary of the method: as §1

[11] = test system: RARg homodimer (NR concentration 270 nM)
Summary of the method: as §1

[12] = test system: RXRa DBDmut IVT, anti-RXR (DBD mutation: RXRa K156A/R161A, NR concentration 90 nM)
Summary of the method: as §1

[13] = test system: RXRa homodimer (NR concentration 180 nM)
Summary of the method: as §1

[14] = test system: THRa:RXRa (NR concentration 90 nM, RXRa partner concentration 90 nM)
Summary of the method: as §1

[15] = test system: THRa homodimer (NR concentration 90 nM)
Summary of the method: as §1

[16] = test system: VDR homodimer (NR concentration 270 nM)
Summary of the method: as §1

[17] = test system: VDR:RXRa (NR concentration 270 nM, RXRa partner concentration 90 nM)
Summary of the method: as §1

Sequence | PBM binding z-score [1] | PBM binding z-score [2] | PBM binding z-score [3] | PBM binding z-score [4] | PBM binding z-score [5] | PBM binding z-score [6] | PBM binding z-score [7] | PBM binding z-score [8] | PBM binding z-score [9] | PBM binding z-score [10] | PBM binding z-score [11] | PBM binding z-score [12] | PBM binding z-score [13] | PBM binding z-score [14] | PBM binding z-score [15] | PBM binding z-score [16] | PBM binding z-score [17]
TCGAGTAGGTTACGGGGGTATTCAGGGATGAAGA | 4.5 | 5.38 | 1.51 | 2.09 | 0.83 | 2.49 | 0.925 | 2.07 | 1.58 | 2.08 | 1.62 | 1.44 | 2.06 | 2.99 | 1.08 | 1.21 | –
CCGAGTAGGTTATGAGGGGGCATTCAGTGCGAAT | 3.45 | 4.11 | 1.86 | 4.85 | 5.74 | 2.87 | 0.734 | 2.06 | 2.32 | 2.98 | 2.83 | 1.66 | 1.95 | 3.88 | 1.86 | 3.74 | –
CTATGCAGGTTAAGGGGGTCATTCAGTTTGAAAG | 4.72 | 5.58 | 2.68 | 5.97 | 12.4 | 5.93 | 1.66 | 3.52 | 3.8 | 5.13 | 4.11 | 2.38 | 6.2 | 3.91 | 2.28 | 5.99 | –
CCGAGTAGGTTGCGAGGGGGCATTCAGTGCGAAT | 1.37 | 2.13 | 0.668 | 3.67 | 4.85 | 2.34 | 0.292 | 1.57 | 1.77 | 1.99 | 1.28 | 1.58 | 1.27 | 3.09 | 0.684 | 3.23 | –
CTATGTAGGTTAAGGGGATCATTCAGTTTGAAAG | 7.23 | 6.92 | 1.89 | 1.01 | 0.432 | 0.816 | 0.323 | 1.05 | 0.917 | 0.82 | 0.66 | 0.605 | 1.12 | 0.96 | 0.136 | 0.834 | –
TCGAGTAGGTTACGGGCGCATTCAGGGATGAAGA | 2.38 | 2.9 | 0.541 | -0.126 | -0.432 | 0.353 | -0.39 | 0.68 | 0.216 | 0.276 | 0.202 | -0.064 | 0.599 | 0.304 | -0.327 | -0.375 | -0.354
TCGAGTAGTTTACGGGGGCATTCAGGGATGAAGA | 2.03 | 3.22 | 0.685 | 2.74 | 1.47 | 2.36 | -0.25 | 2 | 1.53 | 2.16 | 1.57 | 2.09 | 1.48 | 3.55 | 1.05 | 3.23 | 3.09
CCGAGTAGGTTACGAGGGGGCATTCATTGCGAAT | 4.44 | 4.49 | 1.17 | 4.23 | 0.535 | 2.77 | 0.224 | 1.94 | 2.05 | 3.01 | 2.09 | 1.21 | 2 | 3.7 | 0.405 | 2.02 | 4.7
TCGAGGAGGTTACGGGGGCATTCAGGGATGAAGA | 3.43 | 5.82 | 2.53 | 4.07 | 2.7 | 4.4 | 0.971 | 3.42 | 2.61 | 4.51 | 3.37 | 2.51 | 4.12 | 4.31 | 1.88 | 3.86 | 5.08
CTATGTAGGTTAAGTGGGTCATTCAGTTTGAAAG | 7.7 | 7.89 | 1.59 | 2.36 | 4.47 | 2.23 | 0.913 | 2.15 | 2.4 | 1.97 | 1.95 | 0.703 | 1.73 | 1.97 | 0.347 | 2.29 | 4.99
CCGAGTAGGTTACGAGGGGGCATTCAATGCGAAT | 4.67 | 4.57 | 2.11 | 4.33 | 0.729 | 3.11 | 0.217 | 2.14 | 1.91 | 3.12 | 2.47 | 1.05 | 2.2 | 3.78 | 0.33 | 2.09 | 4.88
CCGAGTAGGTTACGAGGGGGCATTTAGTGCGAAT | 4.67 | 4.43 | 1.41 | 4.52 | 2.55 | 3.03 | 0.176 | 2.09 | 2.18 | 3.09 | 2.33 | 1.31 | 2.16 | 3.92 | 0.585 | 2.81 | –
CCGAGTAGGTTACGAGGGGGGATTCAGTGCGAAT | 5.06 | 4.91 | 2 | 3.27 | 2.11 | 2.61 | 0.858 | 1.84 | 1.82 | 2.43 | 1.99 | 1.88 | 1.24 | 3.19 | 1.76 | 1.94 | 3.17
CTAGGTAGGTTAAGGGGGTCATTCAGTTTGAAAG | 5.01 | 5.61 | 2.95 | 5.85 | 11.1 | 5.43 | 1.74 | 3.26 | 3.87 | 4.95 | 3.79 | 1.97 | 5.77 | 3.78 | 2.19 | 5.84 | –
CTATGTAGGTTAAGGGGGTAATTCAGTTTGAAAG | 7.52 | 7.27 | 2.67 | 2.99 | 1.83 | 2.31 | 1.28 | 2.32 | 1.84 | 2.06 | 1.59 | 1.27 | 1.95 | 2.44 | 1.35 | 1.41 | 3.5
CTATGTAGGTGAAGGGGGTCATTCAGTTTGAAAG | 7.88 | 8.11 | 2.81 | 5.89 | 9.91 | 6.01 | 0.852 | 3.52 | 3.79 | 4.75 | 3.55 | 2.11 | 5.63 | 3.88 | 1.67 | 5.55 | 7.13
CTTTGTAGGTTAAGGGGGTCATTCAGTTTGAAAG | 7.24 | 7.18 | 3.76 | 5.9 | 12 | 5.32 | 2.04 | 3.67 | 3.99 | 5.28 | 4.16 | 2.79 | 6.08 | 3.97 | 2.08 | 5.68 | 7.48
TCGAGTAGGTTACCGGGGCATTCAGGGATGAAGA | 3.7 | 4.46 | 0.533 | 0.554 | -0.524 | 0.534 | -0.856 | 1.22 | 1.09 | 1.01 | 0.946 | -0.0634 | 0.997 | 2.25 | 0.104 | -0.232 | –
CCGAGTAGGTTTCGAGGGGGCATTCAGTGCGAAT | 2.27 | 2.41 | 1.58 | 3.09 | 5.29 | 1.88 | 0.558 | 1.28 | 1.58 | 1.89 | 1.17 | 1.67 | 1.19 | 2.37 | 0.874 | 3.52 | 3.65
TCGAGTACGTTACGGGGGCATTCAGGGATGAAGA | 1.28 | 2.5 | 0.453 | 2.92 | 1.24 | 1.86 | 0.239 | 1.38 | 1.42 | 1.46 | 0.926 | 3.21 | 1.25 | 3.59 | 0.925 | 4.32 | 3.76
CTATGTAAGTTAAGGGGGTCATTCAGTTTGAAAG | 3.56 | 5.22 | 3.28 | 5.6 | 10.3 | 5.28 | 2.58 | 3.35 | 3.7 | 4.43 | 3.19 | 3.07 | 5.16 | 3.78 | 2.28 | 5.94 | 6.67
TCGAGTAGGTTACGGGGGCATTCGGGGATGAAGA | 5.16 | 5.85 | 3.02 | 3.55 | 2 | 3.36 | 0.243 | 2.54 | 2.34 | 3.52 | 2.38 | 1.85 | 2.92 | 4.01 | 1.63 | 3.83 | 4.16
CGGAGTAGGTTACGAGGGGGCATTCAGTGCGAAT | 6.26 | 7.82 | 1.69 | 5.02 | 6.07 | 3.15 | 0.639 | 2.54 | 2.45 | 3.35 | 2.86 | 2.04 | 2.09 | 3.8 | 0.507 | 3.73 | 5.44
TCGAGCAGGTTACGGGGGCATTCAGGGATGAAGA | 2.41 | 4.12 | 1.23 | 3.03 | 0.942 | 3.16 | 0.368 | 2.53 | 2.18 | 3.37 | 2.29 | 1.34 | 2.92 | 3.65 | 0.993 | 2.9 | 3.86
TCGAGTAGGTTACGGGGGCGTTCAGGGATGAAGA | 4.48 | 5.35 | 2.99 | 2.69 | 1.81 | 2.9 | 0.56 | 2.23 | 1.66 | 2.9 | 1.99 | 1.4 | 2.05 | 3.24 | 1.34 | 3.52 | 3.7
CCGAGTAGGTTACGAGGGGGCAATCAGTGCGAAT | 4.92 | 4.42 | 2.06 | 4.26 | 2.9 | 2.87 | 0.639 | 2.16 | 2.19 | 3.42 | 2.54 | 1.02 | 2.13 | 3.65 | 0.431 | 2.8 | –
CTATGGAGGTTAAGGGGGTCATTCAGTTTGAAAG | 4.65 | 6.42 | 4.29 | 6.58 | 12.7 | 6.29 | 2.33 | 4.01 | 4.08 | 5.71 | 4.46 | 3.59 | 6.48 | 4.04 | 2.95 | 6.81 | 8.03
